Laboratory results taken from PubChem BioAssay (NCATS).
Where “and” joins values, the source holds several entries; their conditions need not be identical. Equal values may be shown once. Records with an inconclusive call do not appear. Where a call stands in place of a potency, no number is given. Calls of active or inactive are those of the source. Calls follow the shape of the dose curve; as a rule, active = well fitted curve in the direction sought with a large enough effect; inconclusive = small, poorly fitted or top-dose-only effect, or another doubt; inactive = no such curve, though single readings can be large; an effect the other way counts as inactive or inconclusive.

Columns and labels:
[1] = qHTS of pediatric cancer cell lines to identify multiple opportunities for drug repurposing: Primary screen for TC32 cells (AID 1347089); also: nearly all actives have a fitted effect of over 60% in size
In short: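 Luminescent ATP read-out (CellTiter-Glo) of metabolically active TC32 cells after 48 h exposure. Concentration-response curves came from 11-point (MIPE, 0.78 nM–46 µM) or 8-point (NPC, 0.59 nM–46 µM) primary titrations; follow-up used 11 points.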

[2] = qHTS of pediatric cancer cell lines to identify multiple opportunities for drug repurposing: Primary screen for DAOY cells (AID 1347090); also: nearly all actives have a fitted effect of over 55% in size; also: potency is read from the fitted curve at half-maximal effect
In short: (§1)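 Eight- or eleven-point concentration series, 48 h treatment at 37 degrees C in growth media; readout CellTiter-Glo luminescence. Potency and efficacy were taken from the concentration-response curves.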

[3] = qHTS of pediatric cancer cell lines to identify multiple opportunities for drug repurposing: Primary screen for SJ-GBM2 cells (AID 1347091); also: potency is read from the fitted curve at half-maximal effect
In short: as §1

[4] = qHTS of pediatric cancer cell lines to identify multiple opportunities for drug repurposing: Primary screen for A673 cells (AID 1347092); also: nearly all actives have a fitted effect of over 45% in size; also: potency is read from the fitted curve at half-maximal effect
In short: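 Cell viability of A673 measured by CellTiter-Glo ATP luminescence after 48 hours compound exposure. Dilution series spanned 0.78 nM to 46 µM (MIPE, 11-point) or 0.59 nM to 46 µM (NPC, 8-point); bortezomib 2.3 uM positive control.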

[5] = qHTS of pediatric cancer cell lines to identify multiple opportunities for drug repurposing: Primary screen for SK-N-MC cells (AID 1347093); also: potency is read from the fitted curve at half-maximal effect
In short: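 Metabolically active cells were quantified by ATP-dependent luminescence (CellTiter-Glo, 15 min at room temperature) following 48 h treatment. Cells had been plated at 500-1,000 per well and settled for 5 h beforehand.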

[6] = qHTS of pediatric cancer cell lines to identify multiple opportunities for drug repurposing: Primary screen for NB-EBc1 cells (AID 1347095); also: potency is read from the fitted curve at half-maximal effect
In short: (§2)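 Cells seeded at 500-1,000 cells/well in growth media, rested 5 hours at 37 degrees C, 5% CO2, then dosed; MIPE compounds at 11-point (from 0.78 nM) and NPC at 8-point (from 0.59 nM) final concentrations. Viability by CellTiter-Glo luminescence after 48 hours.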

[7] = qHTS of pediatric cancer cell lines to identify multiple opportunities for drug repurposing: Primary screen for U-2 OS cells (AID 1347096); also: nearly all actives have a fitted effect of over 50% in size; also: potency is read from the fitted curve at half-maximal effect
In short: (§3)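 Cells (500-1,000/well) in growth media were settled 5 h at 37 degrees C, then given compounds for 48 h. Viability was read as CellTiter-Glo luminescence. Primary runs used MIPE at 11 points (0.78 nM-46 µM) and NPC at 8 points (0.59 nM-46 µM); follow-ups used 11 points.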

[8] = qHTS of pediatric cancer cell lines to identify multiple opportunities for drug repurposing: Primary screen for Saos-2 cells (AID 1347097); also: nearly all actives have a fitted effect of over 40% in size; also: potency is read from the fitted curve at half-maximal effect
In short: as §2

[9] = qHTS of pediatric cancer cell lines to identify multiple opportunities for drug repurposing: Primary screen for SK-N-SH cells (AID 1347098); also: nearly all actives have a fitted effect of over 65% in size; also: potency is read from the fitted curve at half-maximal effect
In short: (§4)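 Cells (500-1,000/well) rested 5 h, then received compounds for 48 h; metabolically active cells were measured by CellTiter-Glo luminescence. Final concentrations spanned up to 46 µM (MIPE, 11-point) or 0.59 nM-46 µM (NPC, 8-point) in primary screens, 11-point in follow-ups.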

[10] = qHTS of pediatric cancer cell lines to identify multiple opportunities for drug repurposing: Primary screen for NB1643 cells (AID 1347099); also: nearly all actives have a fitted effect of over 50% in size; also: potency is read from the fitted curve at half-maximal effect
In short: as §2

[11] = qHTS of pediatric cancer cell lines to identify multiple opportunities for drug repurposing: Primary screen for BT-12 cells (AID 1347101); also: nearly all actives have a fitted effect of over 25% in size; also: potency is read from the fitted curve at half-maximal effect
In short: as §4

[12] = qHTS of pediatric cancer cell lines to identify multiple opportunities for drug repurposing: Primary screen for Rh18 cells (AID 1347102); also: nearly all actives have a fitted effect of over 65% in size; also: potency is read from the fitted curve at half-maximal effect
In short: as §3

[13] = qHTS of pediatric cancer cell lines to identify multiple opportunities for drug repurposing: Primary screen for control Hh wild type fibroblast cells (AID 1347106);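 also: series mostly up to about 46 µM; a drop in luminescence marks cytotoxicity and a rise apparent proliferation; nearly all actives have a fitted effect of over 55% in size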
In short: as §3

[14] = qHTS of pediatric cancer cell lines to identify multiple opportunities for drug repurposing: Primary screen for Rh30 cells (AID 1347107); also: series mostly up to about 46 µM; nearly all actives have a fitted effect of over 75% in size
In short: as §3

[15] = qHTS of pediatric cancer cell lines to identify multiple opportunities for drug repurposing: Primary screen for BT-37 cells (AID 1347094); also: potency is read from the fitted curve at half-maximal effect
In short: as §2

[16] = qHTS of pediatric cancer cell lines to identify multiple opportunities for drug repurposing: Primary screen for LAN-5 cells (AID 1347100); also: potency is read from the fitted curve at half-maximal effect
In short: as §3

[17] = qHTS of pediatric cancer cell lines to identify multiple opportunities for drug repurposing: Primary screen for OHS-50 cells (AID 1347103); also: nearly all actives have a fitted effect of over 40% in size; also: potency is read from the fitted curve at half-maximal effect
In short: as §4

[18] = qHTS of pediatric cancer cell lines to identify multiple opportunities for drug repurposing: Primary screen for RD cells (AID 1347104); also: nearly all actives have a fitted effect of over 55% in size; also: potency is read from the fitted curve at half-maximal effect
In short: as §2

[19] = qHTS of pediatric cancer cell lines to identify multiple opportunities for drug repurposing: Primary screen for MG 63 (6-TG R) cells (AID 1347105); also: nearly all actives have a fitted effect of over 50% in size; also: potency is read from the fitted curve at half-maximal effect
In short: as §2

[20] = qHTS of pediatric cancer cell lines to identify multiple opportunities for drug repurposing: Primary screen for Rh41 cells (AID 1347108); also: nearly all actives have a fitted effect of over 70% in size; also: potency is read from the fitted curve at half-maximal effect
In short: as §2

Row | SMILES | Potency [1] | Potency [2] | Potency [3] | Potency [4] | Potency [5] | Potency [6] | Potency [7] | Potency [8] | Potency [9] | Potency [10] | Potency [11] | Potency [12] | Potency [13] | outcome [14] | Potency [15] | Potency [16] | Potency [17] | Potency [18] | Potency [19] | Potency [20]
1 | Clc1ccc(C(c2ccccc2Cl)C(Cl)Cl)cc1 (stereo not given) | inactive | inactive | inactive | 23.5 µM (active) | 16.6 µM (active) | 21.1 µM (active) and 18.7 µM (active) | inactive | 16.8 µM (active) and 18.7 µM (active) | inactive | inactive | inactive | inactive | inactive | inactive |  |  |  |  |  | 
2 | CC(C)NCC(O)COc1ccc(CCOCC2CC2)cc1 (stereo not given) | inactive | inactive | inactive | inactive | inactive | inactive | inactive | inactive | inactive | inactive | inactive | inactive | inactive | inactive | inactive | inactive | inactive | inactive | inactive | inactive
3 | O=C(Nc1ccc([N+](=O)[O-])cc1Cl)c1cc(Cl)ccc1O | inactive | 1.46 µM (active) and 1.18 µM (active) | 1.3 µM (active) and 743 nM (active) | 4.69 µM (active) | 1.3 µM (active) and 833 nM (active) | 4.11 µM (active) and 743 nM (active) |  | 2.31 µM (active) and 1.18 µM (active) |  | 820 nM (active) and 590 nM (active) | 1.69 µM (active) and 1.93 µM (active) | 3.72 µM (active) | inactive | inactive | 1.69 µM (active) and 1.37 µM (active) | 1.3 µM (active) and 935 nM (active) | 1.51 µM (active) and 863 nM (active) | 3.26 µM (active) and 1.48 µM (active) | 3.66 µM (active) and 1.18 µM (active) | 2.35 µM (active)
4 | CCCNCC(O)COc1ccccc1C(=O)CCc1ccccc1 (stereo not given) | inactive | inactive | inactive | inactive |  | inactive | inactive | inactive | 21.7 µM (active) | inactive |  |  | inactive | inactive | inactive |  |  | 33.2 µM (active) | inactive | inactive
5 | Cc1ccc(C(=O)Nc2ccc(S(=O)(=O)O)c3cc(S(=O)(=O)O)cc(S(=O)(=O)O)c23)cc1NC(=O)c1cccc(NC(=O)Nc2cccc(C(=O)Nc3cc(C(=O)Nc4ccc(S(=O)(=O)O)c5cc(S(=O)(=O)O)cc(S(=O)(=O)O)c45)ccc3C)c2)c1 | inactive | inactive | inactive | inactive | inactive | inactive | inactive | inactive | inactive | inactive | inactive | inactive | inactive | inactive | inactive | inactive | inactive | inactive | inactive | inactive
6 | CCOC(=O)Nc1ccc(NCc2ccc(F)cc2)nc1N | inactive | inactive | inactive |  | inactive | inactive | inactive | inactive | inactive | inactive | inactive | inactive | inactive | inactive | inactive | inactive | inactive | inactive | inactive | inactive
7 | CS(=O)(=O)CCNCc1ccc(-c2ccc3ncnc(Nc4ccc(OCc5cccc(F)c5)c(Cl)c4)c3c2)o1 | inactive | 235 nM (active) | 10.5 µM (active) | 74.3 nM (active) and 21.1 µM (active) | 93.5 nM (active) and 11.9 µM (active) | 3.72 µM (active) | 18.7 µM (active) | 29.6 µM (active) | 9.7 µM (active) |  |  | 20.9 µM (active) | inactive |  | 24.3 µM (active) and 27.6 µM (active) | 16.6 µM (active) |  | 1.32 µM (active) and 26.6 µM (active) | 5.9 µM (active) | 
8 | CN1C(C(=O)Nc2ccccn2)=C(O)c2ccccc2S1(=O)=O | inactive | inactive | inactive | inactive |  |  | inactive | inactive | inactive |  | inactive | inactive | inactive | inactive |  |  | inactive | inactive | inactive | inactive
9 | O=C(C1CCCCC1)N1CC(=O)N2CCc3ccccc3C2C1 (stereo not given) | inactive | inactive | inactive | inactive | inactive | inactive | inactive | inactive | inactive | inactive | inactive | inactive | inactive | inactive | inactive | inactive | inactive |  | inactive | inactive
10 | N[C@@H](Cc1c[nH]c2ccc(O)cc12)C(=O)O | inactive | inactive | inactive | inactive | inactive |  | inactive | inactive |  | inactive | inactive | inactive | inactive | inactive |  | inactive | inactive |  | inactive | inactive
11 | COc1ccc(CCN(C)CCCC(C#N)(c2ccc(OC)c(OC)c2)C(C)C)cc1OC (stereo not given) | inactive | inactive | inactive | inactive | inactive | inactive | inactive | inactive | inactive | inactive | inactive | inactive | inactive | inactive | inactive | inactive | inactive |  | inactive | inactive
12 | Cc1ccccc1N1C(=O)c2cc(S(N)(=O)=O)c(Cl)cc2NC1C (stereo not given) | inactive | inactive | inactive | inactive | inactive | inactive | inactive | inactive | inactive | inactive | inactive | inactive | inactive | inactive | inactive | inactive | inactive | inactive | inactive | inactive
